Measurements as given in PubChem BioAssay AID1347075 (National Center for Advancing Translational Sciences (NCATS), 2019).
Hit rate of the full screen: of about 400,000 compounds, about 5,500 (1.4%) were called active. Where a call stands in place of a potency, no number is given. About 9% were inconclusive and are not listed. This is one part of a sample in which actives are shown more often than they occur. The call rests on the fitted dose curve; in most records, active means well fitted cell-killing curve with a large enough effect; inconclusive means small, poorly fitted or top-dose-only effect, or effect the other way; inactive means flat fitted curve, though single readings scatter.

assay: qHTS assay for MDR1-selective chemotherapeutics: Primary screen using the parental adenocarcinoma cell KB-3-1; details: KB-3-1 viability, CellTiter-Glo ATP luminescence, 72 h; series mostly up to 46.1 µM; further: nearly all actives have a fitted effect of over 60% in size
Summary of the method: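 Screening of KB-3-1 cells (DMEM, 10% FBS, phenol-red free) ran from lowest to highest compound concentration; after 72 h at 37 °C viability was read luminescently and curves fitted.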
Potency means the concentration at half of the fitted maximal effect.

Structure (SMILES)	Potency
Fc1ccc(C(Nc2ccc(Cl)c(C(F)(F)F)c2)c2nnc(-c3ccccc3)o2)cc1 (centres undefined)	inactive
COc1ccccc1Nc1nc(N)nc(N)c1S(=O)(=O)c1ccccc1	inactive
CN(C)c1cccc2ccccc12	inactive
COc1ccc(CNC(=O)CSCc2nc(-c3ccccc3F)oc2C)cc1	inactive
CCOC(=O)CSC1=C(C#N)C(c2sccc2C)CC(=O)N1 (centres undefined)	5.01 µM (active)
CS(=O)(=O)Nc1ccc(C(=O)N2CCCC2)cc1	inactive
CCOC(=O)N1CCN(S(=O)(=O)c2ccc(Br)cc2)CC1	inactive
COc1ccc(CCNC(=O)c2cc3cccc4c3n2CC(C)S4)c(OC)c1OC (centres undefined)	inactive
O=C(NNC(=O)c1ccccc1O)c1ccccc1O	2.59 µM (active)
CC1CCN(c2ccc(C(=O)NCc3ccc4c(c3)OCO4)cc2[N+](=O)[O-])CC1	inactive
COc1ccc2sc(-c3ccc(N(C)C)cc3)c(C#CCO)c2c1	16.4 µM (active)
COc1ccc(Cn2cc(C(=O)c3ccc(C)cc3)c(=O)c3cc(OC)c(OC)cc32)cc1	inactive
O=C1CC(c2nnc(Cc3ccc(Cl)cc3)o2)CN1c1ccccc1 (centres undefined)	inactive
O=S(=O)(c1ccc(Br)cc1)c1nnn2c1nc(N1CCOCC1)c1sccc12	inactive
Fc1ccc2[nH]c3c(N4CCN(Cc5ccc6c(c5)OCO6)CC4)ncnc3c2c1	18.4 µM (active)
CCN(CC)CCCNC(=O)c1cc2c(=O)[nH]c3ccc(C)cc3c2s1	inactive
Cc1nc2c(c(C)nn2-c2ccccc2)c(C)c1CCC(=O)NCCc1ccc(Cl)cc1	inactive
COc1cccc2sc(N(CCCN(C)C)C(=O)CCS(=O)(=O)c3ccccc3)nc12	18.4 µM (active)
COc1ccccc1CN1CCC(CNC(=O)c2cnn(-c3ccccc3Cl)c2C2CCN(C(=O)OC(C)(C)C)CC2)CC1	inactive
Cc1ccccc1CN1CCC(CNC(=O)c2cc3ccc4cccnc4c3[nH]2)CC1	inactive
COc1ccc2cc(C3=CC(=O)C[C@H](c4ccc5c(c4)OCO5)C3)ccc2c1	inactive
CCCOc1ccc(-c2cccc(NS(=O)(=O)c3ccccc3)c2)nn1	inactive

Structure (SMILES)	Potency
CNc1cncc(-c2cccc(C(=O)N3CCOCC3)c2)n1	inactive
Cc1cccc(NC(=O)c2ccc([N+](=O)[O-])o2)c1	9.2 µM (active)
CCCCCc1c(Cc2ccccc2)ncn1CCc1ccccc1OC	16.4 µM (active)
CCOc1ccc(-c2cc3c(=O)n(CC(=O)NCc4ccc(OC)cc4)ccn3n2)cc1	inactive
Cc1ccc(C)c(S(=O)(=O)c2nnn3c2nc(N2CCOCC2)c2sccc23)c1	inactive
Cc1ccc(CC2(C)C(=O)Nc3ccc(OC(F)(F)F)cc32)cc1 (centres undefined)	inactive
CC(=O)Nc1ccc(NC(=O)CSc2nnc3c4cc(Br)ccc4n(C)c3n2)cc1	inactive
Cc1ccc(C(=O)N2CCCC(c3ccccc3)=N2)cc1	inactive
Cc1ccc(Cl)cc1NC(=O)CSc1nccn1C	inactive
COCCNc1ncnc2c1ncn2[C@H]1CN(Cc2ccc(OC)cc2)C[C@@H](CO)O1	inactive
COc1cccc(-c2cnc3c(NC(C)=O)cc(-c4cc(F)ccc4OC)cn23)c1	16.4 µM (active)
O=C(CSc1nc2c(c(=O)[nH]1)CN(Cc1ccc3c(c1)OCO3)CC2)Nc1cc(F)ccc1F	inactive
COc1ccc(-c2nn(CC(=O)NC3CCCC3)c3c2cnc2ccc(F)cc23)cc1	inactive
CCN(CCCNC(=O)CSc1cc(=O)n(C)c2cc(Cl)ccc12)c1cccc(C)c1	inactive
O=C(C[n+]1ccncc1)c1ccc2c(c1)CCCC2	inactive
O=S(=O)(c1ccc2c(c1)OCCO2)N1CCc2ccccc21	inactive
Cc1ccn2c(-c3csc(Nc4ccc(C(=O)O)cc4)n3)c(C)nc2c1	inactive
COCCNC(=O)c1ccc(S(=O)(=O)c2ccc(Cl)cc2)c(NC(C)=O)c1	inactive
CCN(CC)c1ccc(NS(=O)(=O)c2cc(-c3cc(C)no3)ccc2C)c(C)c1	inactive
COc1ccccc1C1=CC(=O)CCC1	inactive
Fc1ccc2[nH]c3c(N4CCSCC4)ncnc3c2c1	5.17 µM (active)
NC(=O)Nc1ccc(/C=C/c2ccnc3ccccc23)cc1	inactive

Structure (SMILES)	Potency
CC(C)c1ccc(-c2noc(C3CCCN(S(C)(=O)=O)C3)n2)cc1 (centres undefined)	20.6 µM (active)
COc1ccc(N(C)C(=O)C2CCN(S(=O)(=O)c3cc(Br)cc4c3N(C(C)=O)CC4)CC2)cc1	inactive
O=C(NCc1ccccc1Cl)C1=Cc2cc(Br)ccc2OC1	inactive
O=c1oc2ccccc2cc1-c1cn(-c2ccccc2)c(=S)[nH]1	3.66 µM (active)
NS(=O)(=O)c1ccc(CNC(=O)c2cnccn2)cc1	inactive
Cc1cc2nc(NC(=O)c3ccc(S(=O)(=O)N4CCOCC4)cc3)sc2cc1C	inactive
CCCc1cc(-c2nc(-c3ccc(C)cc3)cs2)ccn1	11.6 µM (active)
COc1ccc(NC(=O)Cn2c(=O)n(Cc3ccc(C(=O)NCc4ccccc4Cl)cc3)c(=O)c3ccccc32)cc1	inactive
Cc1cc(-c2n[nH]c(=S)n2/N=C/C(Br)=C/c2ccccc2)n[nH]1	5.8 µM (active)
COc1ccc(NC(=O)N2CCCn3nc(C)cc32)cc1OC	inactive
O=S(=O)(CCc1nc2ccccc2o1)c1ccc(Cl)cc1	inactive
CCOC(=O)c1ccc(NC(=O)Cn2cc(S(=O)(=O)Cc3ccccc3F)c3ccccc32)cc1	inactive
CC(Sc1nnc2c(n1)C1CCC2(C)C1(C)C)C(=O)Nc1ccccc1 (centres undefined)	inactive
CCOc1ccc(CCNC(=O)c2cc3c(=O)n(C)c4ccccc4c3n2C)cc1	inactive
CCOC(=O)c1c(C)oc2nc(C)nc(N(CC(C)C)CC(C)C)c12	inactive
Cc1ccc(C2CCN(C(=S)Nc3cccc(Cl)c3)C2)cc1 (centres undefined)	inactive
Cc1cccc(N2CCN(c3ccc(C(=O)O)cc3NC(=O)c3ccccc3F)CC2C)c1 (centres undefined)	inactive
Cc1ccc(-c2ccc(CN3C(C)C(=O)N(Cc4cn(CCC5OCCCO5)nn4)CCS3(=O)=O)cc2)cc1 (centres undefined)	inactive
Cc1c(/C=N/N2C(=O)C3C4C=CC(C4)C3C2=O)c2ccccc2n1C (centres undefined)	inactive
CCOc1ccc2nc(N3CCC(C(=O)Nc4cc(C)ccc4C)CC3)sc2c1	inactive
